Bioassay records from PubChem.
In the library only some 10% were active in any assay of this set; here they are far more common.
Pf growth 48h – Primary qHTS for delayed death inhibitors of the malarial parasite plastid, 48 hour incubation; P. falciparum luciferase growth in erythrocytes, 48 h; Potency, µM (top dose mostly 28.7 µM), for inactives: top-dose activity change, negative = inhibition, actives largely listed as inhibitors; hit rate 5.9% among 310,000; AID 504832, 2011; also: % is scaled to controls: 0 for no effect and ±100 for the full control effect
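Growth was read as firefly luciferase luminescence after a 48 h, 37 C, 5% CO2 exposure of compounds to reporter-bearing P. falciparum cultures (0.1% parasitemia, 2% hematocrit final) in Albumax-supplemented RPMI 1640.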
Pf growth 96h – Primary qHTS for delayed death inhibitors of the malarial parasite plastid, 96 hour incubation; Potency, µM (doses to about 28.7 µM), for the others: at the highest dose activity change, negative = inhibition, actives largely listed as inhibitors; P. falciparum luciferase reporter growth, 96 h; hit rate 6.9% among 320,000; also: % is scaled to controls: 0 for no effect and ±100 for the full control effect
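Erythrocytes infected with luciferase-expressing P. falciparum were dispensed at 2% hematocrit and 0.05% parasitemia (final), then incubated with compounds 96 hours at 37 C in 5% CO2. Luminescence after detection reagent addition reported growth.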
NS1 function inh – qHTS Assay for Inhibitors of Influenza NS1 Protein Function; AID 2326, 2010; Potency, µM (top dose mostly 46.1 µM), inactives show at the top dose activity, positive = more growth; hit rate 0.4% among 270,000; calls by dose curve; also: actives are rising curves; nearly all actives have a fitted effect of over 50% in size
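OD600 was taken as the measure of yeast growth restored by compound in an NS1-expressing S. cerevisiae strain. Cells had been washed out of glucose medium and diluted 1:100 into galactose -URA medium, pH 6.0.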
SARS PLP yeast – qHTS of Yeast-based Assay for SARS-CoV PLP. Potency, µM (titrated, usually from 32.9 µM), without a hit: at the top dose activity, positive = growth rescue, usual class: activators. S. cerevisiae expressing SARS-CoV PLpro, growth rescue. hit rate 0.19% among 330,000; calls by dose curve; also: 0% is about no effect; nearly all actives have a fitted effect of over 55% in size
Numbers without * were called inactive; ? = inconclusive; . = not tested or not shown; [ ] = dose if it differs, or a comment. Unless noted, calls follow the shape of the dose curve; as a rule, active = well fitted inhibition curve with a large enough effect; inconclusive = small, poorly fitted or top-dose-only effect, or another doubt; inactive = no such curve, though single readings can be large or run the other way. Potency is read from the fitted curve at half-maximal effect.

SMILES	Pf growth 48h	Pf growth 96h	NS1 function inh	SARS PLP yeast
C[C@@]12CCC=C[C@H]1[C@H](c1ccc3ccccc3c1/C=C/c1ccccc1)N(Cc1ccccc1)C2=O	?	?	2.8%	1.5%
COc1ccc(Nc2nc(N3CCCC3)nc3ccccc23)c(OC)c1	6.57µM*	.	-37.5%	-4.2%
COc1ccccc1NS(=O)(=O)c1cc(NC(=O)C(C)(C)C)ccc1N1CCOCC1	?	?	.	0.7%
CCC(C)c1ccccc1N1CC(C(=O)NCCC2=CCCCC2)CC1=O (configuration not stated)	?	14.7µM*	.	0.0%
CCN(CC(=O)Nc1ccccc1C(F)(F)F)C(=O)CN1C(=O)NC2(CCCC2)C1=O	-9.1%	13.9%	.	-0.3%
CCC(C)(c1nnnn1-c1c(C)cccc1C)N(N=O)c1cccc(C(F)(F)F)c1 (configuration not stated)	11.7µM*	?	5.4%	-27.9%
Cc1c(C(=O)N2CCOCC2)c(S(=O)(=O)Nc2cccc(C#N)c2)c(C)n1C	17.3%	-0.4%	-3.4%	22.3%
CC(C)c1ccc(/C=C2\SC(=O)N(CC(=O)NCCCn3ccnc3)C2=O)cc1	134.0%	138.2%	5.1%	-4.2%
CC(=O)Nc1ccc(S(=O)(=O)NC(CSc2ccc(C(=O)O)cc2[N+](=O)[O-])C(=O)O)cc1 (configuration not stated)	3.2%	6.5%	4.7%	1.7%
O=C(c1cc2ccccc2o1)N1CCN(S(=O)(=O)c2ccc(F)c(F)c2F)CC1	8.28µM*	10.4µM*	.	1.0%
CC/C=C/C(=O)N1CC2(CC(c3cccc(NC(=O)COc4ccc(Cl)cc4)c3)=NO2)C[C@H]1C(N)=O (some centres not stated)	10.4µM*	4.65µM*	2.0%	2.2%
COc1ccc(S(=O)(=O)N2CCC(C(=O)NCC3CCCO3)CC2)cc1C (configuration not stated)	12.5%	32.6%	7.9%	8.8%
O=C1CC(N2CCC(C(=O)N3CCCCC3)CC2)C(=O)N1 (configuration not stated)	11.0%	14.9%	-9.2%	0.0%
Cc1cccc(NC(=O)c2cc(-c3cc(C)ccc3O)n[nH]2)c1	?	?	3.4%	-1.1%
c1ccc2c(c1)OCC(CNCC1COc3ccccc3O1)O2 (configuration not stated)	5.5%	0.208µM*	-32.1%	-13.0%
Cc1ccccc1NC1=NC(=S)N(c2ccccc2)C12CCCCC2	?	10.4µM*	3.7%	-12.9%
CCOc1ccc(NC(=S)NNC(=S)Nc2cccc(C(F)(F)F)c2)cc1	?	13.1µM*	5.1%	1.4%
O=C(NCc1ccccc1)c1nccnc1CO	-20.9%[0.00184 µM]	10.4µM*	5.6%	1.5%
O=C(/C=C/c1ccco1)NC(=S)Nc1ccccc1N1CCCC1	2.62µM*	43.1%	1.6%	0.4%
CCOc1ccc(NS(=O)(=O)c2csc(C(N)=O)c2)cc1	1.85µM*	1.2%	1.8%	0.9%
COc1ccc(CCNC(=O)c2cc(C3CC3)nc3c2cnn3C(C)C)cc1	?	?	.	1.6%
COc1ccc(C(=O)NN2CC(O)=C(c3nc4ccccc4n3C)C2=N)cc1OC	24.5%	31.5%	3.6%	14.2%
C=Cn1cc[n+](CC(=O)c2cccs2)c1	?	6.57µM*	-4.3%	3.1%
Cc1ccc(S(=O)(=O)N2c3ccccc3NC(=O)C2CC(=O)Nc2ccccc2)cc1 (configuration not stated)	?	11.7µM*	-11.9%	-0.8%
CC(C)c1ccc(S(=O)(=O)N2CCC(C(=O)NCc3ccco3)CC2)cc1	3.29µM*	2.62µM*	.	-2.1%
SMILES	Pf growth 48h	Pf growth 96h	NS1 function inh	SARS PLP yeast
NC/C=C/C(=O)O	12.6%	12.1%	0.7%	.
Cc1cccnc1N1C(=O)c2ccc(C(=O)O)cc2C1=O	-5.6%	36.7%	0.7%	0.4%
Cc1ccc(-c2cc(-c3ccccc3O)nc(N/N=C/c3cccnc3)n2)cc1	?	0.0294µM*	16.7%	0.5%
Cc1nn2c(COc3ccc(NC(=O)c4ccccc4)cc3)nnc2c2ccccc12	?	6.57µM*	-24.9%	14.8%
Cc1ccc(C2=NN=C(NC(=O)CSc3nc(C)cc(C)n3)SC2)cc1	?	-5.3%	5.3%	-46.4%
O=C(OCC(=O)C12CC3CC(CC(C3)C1)C2)c1cccnc1Cl	18.7%	58.7%	-10.9%	25.7%
Cc1sc2nc(CN(C(=O)c3cccs3)C3CCCC3)[nH]c(=O)c2c1C	?	?	-33.4%	6.1%
CN(C(=O)c1ccnn1C)C1CCCN(Cc2ccccc2F)C1 (configuration not stated)	-9.0%	?	8.0%	-3.9%
Cc1cc(C)cc(OC(=O)COc2ccccc2C)c1	2.6%	?	-33.8%	-0.1%
COc1cccc(NC(=O)Nc2nc(-c3ccc(OC)c(OC)c3)cs2)c1	?	11.7µM*	-17.3%	-3.9%
CCCCNC(=O)Cc1cc(=O)[nH]c(=O)[nH]1	2.9%	20.3%	0.5%	0.0%
O=C(Nc1ccncc1)c1ccccc1F	12.0%	11.5%[5.75 µM]	-11.2%	-2.9%
CCOc1cccc2cc(C(=O)NCc3ccccc3)c(=N)oc12	0.0%	?	-8.5%	0.6%
COc1ccc(C2(C)NC(=O)N(CC(=O)c3cc(C)n(C4CC4)c3C)C2=O)cc1 (configuration not stated)	?	3.7µM*	.	10.5%
CSc1ncc(C(=O)Nc2ccc(Cl)cc2)c(C)n1	8.1%	30.7%	-7.5%	-1.2%
CCOC(=O)C1=C(C)OC(N)=C(C#N)C1c1cc2c(cc1[N+](=O)[O-])OCO2 (configuration not stated)	2.3%	22.3%	.	0.4%
CCOc1cc(/C=C2\SC(=S)N(N3CCOCC3)C2=O)ccc1O	-1.0%	20.7%	6.4%	0.4%
O=C(NCC(=O)N1CCN(c2ccccc2O)CC1)c1ccc2c(c1)OCO2	?	93.7%	27.0%	-7.6%
CCCn1c(CN(Cc2ccccc2)Cc2ccccc2)nc2c1c(=O)n(C)c(=O)n2C	?	9.28µM*	-52.6%	-13.8%
CC1Oc2ccccc2C=C1/C=N/Nc1ccc(C(=O)O)cc1 (configuration not stated)	-37.1%	14.5%	-75.0%	-3.3%
CC(=O)NC(c1cc(Cl)c2cccnc2c1O)C1CC1 (configuration not stated)	4.15µM*	13.1µM*	.	?
COc1ccc(Br)cc1CNC(=O)CCNC(=O)Cn1ccc2ccccc2c1=O	-4.8%	3.0%	.	0.9%
CCc1ccccc1NC1=NCC(=O)N1Cc1ccc2c(c1)OCO2	-19.4%	4.15µM*	-11.8%	-17.5%
Cc1ccc(-n2sc3ccccc3c2=O)cc1S(=O)(=O)N1CCCCC1	2.62µM*	4.15µM*	-27.0%	-28.0%
CCOc1ccc(C(=O)CCC(=O)Nc2cccc(S(=O)(=O)N3CCCCC3)c2)cc1	?	?	.	-2.5%
Cc1ccc([N+](=O)[O-])cc1NC(=O)CCSc1ccc(Cl)cc1	17.6%	9.28µM*	-3.0%	-7.9%
C#CCOCCOCCOCCNc1nc(N2CCN(C(=O)[C@H](C)n3cc(CCCN=C(N)N)nn3)CC2)nc(N2CCN(C(=O)[C@H](C)n3cc(CCCN=C(N)N)nn3)CC2)n1	?	0.738µM*	-1.0%	6.0%
NC(=S)NS(=O)(=O)c1ccc(N)cc1	-2.0%	-6.2%	.	.
